Assay results from the supplement of paper PMC10849652.
The full data set covers some 7,900 targets. This sample favours those with a hit. About 0.6% of all pairs of compound and target were hits. Unmarked numbers belong to inactive results.

How the values were obtained:
Test in all cases: log2 fold change, soluble protein after heating vs DMSO (PISA); higher = thermal stabilisation; K562 cells, 10 uM, 30 min; active = over 0.2 and 3.5 SD of the protein, either way, in both replicates (recomputed)
[1] = compound: CC[C@@H]1C(=O)N(C)c2cnc(Nc3ccc(C(=O)NC4CCN(C)CC4)cc3OC)nc2N1C1CCCC1
In short: (§1)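 K562 cells (2×10^6 cells/mL) were treated with 10 μM compound for 30 min, and aliquots were heated for 3 min over 48°C-58°C. Pooled aliquots were extracted in PBS with 0.5% NP-40 at 4°C, and the supernatant after 21,000xg for 90 min was measured by TMTpro 16plex LC-MS/MS with channel sums equalised. Reported thermal stability, relative to control samples and from duplicates, is a log2 fold change.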

volasertib = compound: CC[C@@H]1C(=O)N(C)c2cnc(Nc3ccc(C(=O)N[C@H]4CC[C@H](N5CCN(CC6CC6)CC5)CC4)cc3OC)nc2N1C(C)C [volasertib]
In short: as §1

[2] = compound: CC[C@H](C)N1C=C(C2=C(C=C(C=C21)C3=CN=C(C=C3)N4CCNCC4)C(=O)NCC5=C(C=C(NC5=O)C)C)C
In short: as §1

epoxomicin = compound: CC[C@H](C)[C@@H](C(=O)N[C@@H]([C@@H](C)O)C(=O)N[C@@H](CC(C)C)C(=O)[C@]1(CO1)C)NC(=O)[C@H]([C@@H](C)CC)N(C)C(=O)C [epoxomicin]
In short: as §1

[3] = compound: CCn1c(C(=O)N(C2CC2)C2CC2)cc2c3c(ncn3C)c(Nc3cc(C)n(C)n3)nc21
In short: as §1

[4] = compound: CCn1cc(-c2ccnc3[nH]c(-c4cccc(CN(C)C)c4)cc23)c(-c2ccc(NC(=O)N(C)C)cc2)n1
In short: as §1

[5] = compound: CN(C)CC(=O)Nc1ccc2[nH]c(=O)c3ccccc3c2c1
In short: as §1

rosiglitazone = compound: CN(CCOC1=CC=C(C=C1)C[C@H]2C(=O)NC(=O)S2)C3=CC=CC=N3 (racemic) [rosiglitazone]
In short: as §1

[6] = compound: CN1C2=C(C3=C1C(=O)N(N=C3)CC4=CC(=CC=C4)N)SC(=C2)S(=O)C
In short: as §1

[7] = compound: CN1CCC(CNc2ccc3ncc(-c4cccc(OC(F)(F)F)c4)n3n2)CC1
In short: as §1

saracatinib = compound: CN1CCN(CCOc2cc(OC3CCOCC3)c3c(Nc4c(Cl)ccc5c4OCO5)ncnc3c2)CC1 [saracatinib]
In short: as §1

sotrastaurin = compound: CN1CCN(c2nc(C3=C(c4c[nH]c5ccccc45)C(=O)NC3=O)c3ccccc3n2)CC1 [sotrastaurin]
In short: as §1

alvocidib = compound: CN1CC[C@H](c2c(O)cc(O)c3c(=O)cc(-c4ccccc4Cl)oc23)[C@H](O)C1 [alvocidib]
In short: as §1

Tubastatin A = compound: CN1CCc2c(c3ccccc3n2Cc2ccc(C(=O)NO)cc2)C1 [Tubastatin A]
In short: as §1

[8] = compound: CNC(=O)C1=CC=CC=C1NC2=NC(=NC=C2Cl)NC3=C(C=C(C=C3)N4CCOCC4)OC
In short: as §1

defactinib = compound: CNC(=O)c1ccc(Nc2ncc(C(F)(F)F)c(NCc3nccnc3N(C)S(C)(=O)=O)n2)cc1 [defactinib]
In short: as §1

rucaparib = compound: CNCc1ccc(-c2[nH]c3cc(F)cc4c3c2CCNC4=O)cc1 [rucaparib]
In short: as §1

[9] = compound: CNc1nc(-c2ccc3c(N)n[nH]c3c2)cc(N2C[C@@H](C(=O)NC3CCCCC3)CC[C@H]2C)n1
In short: as §1

encorafenib = compound: COC(=O)N[C@@H](C)CNc1nccc(-c2cn(C(C)C)nc2-c2cc(Cl)cc(NS(C)(=O)=O)c2F)n1 [encorafenib]
In short: as §1

[10] = compound: COC(=O)[C@H](CCSC)NC(=O)C1=C(C=C(C=C1)NC[C@H](CS)N)C2=CC=CC=C2
In short: as §1

Chain of UniProt Q5R3I4 (Q5R3I4 whole entry, looked up): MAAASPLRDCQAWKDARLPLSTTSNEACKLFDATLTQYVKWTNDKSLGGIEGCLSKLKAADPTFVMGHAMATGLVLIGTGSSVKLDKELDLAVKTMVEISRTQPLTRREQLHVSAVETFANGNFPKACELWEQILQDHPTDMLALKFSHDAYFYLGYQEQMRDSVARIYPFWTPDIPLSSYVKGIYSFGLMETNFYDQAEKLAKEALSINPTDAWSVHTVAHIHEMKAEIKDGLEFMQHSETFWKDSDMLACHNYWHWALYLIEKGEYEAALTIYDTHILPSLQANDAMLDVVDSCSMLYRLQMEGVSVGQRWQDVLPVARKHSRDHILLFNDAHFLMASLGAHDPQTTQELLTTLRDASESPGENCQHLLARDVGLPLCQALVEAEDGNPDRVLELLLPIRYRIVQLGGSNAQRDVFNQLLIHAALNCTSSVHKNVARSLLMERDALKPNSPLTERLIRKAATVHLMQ
Chain of UniProt P51809 (P51809 whole entry, looked up): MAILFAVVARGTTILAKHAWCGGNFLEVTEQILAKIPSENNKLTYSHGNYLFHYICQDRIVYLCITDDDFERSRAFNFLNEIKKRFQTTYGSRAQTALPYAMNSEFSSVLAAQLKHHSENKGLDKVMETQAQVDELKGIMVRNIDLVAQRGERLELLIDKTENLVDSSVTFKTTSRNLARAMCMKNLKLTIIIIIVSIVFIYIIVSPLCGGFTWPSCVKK
Chain of UniProt Q9UBK9 (Q9UBK9 whole entry, looked up): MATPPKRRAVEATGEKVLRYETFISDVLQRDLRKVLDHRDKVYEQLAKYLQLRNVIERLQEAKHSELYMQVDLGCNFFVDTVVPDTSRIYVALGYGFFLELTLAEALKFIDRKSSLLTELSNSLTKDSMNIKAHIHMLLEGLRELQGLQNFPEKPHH
Chain of UniProt Q7L0Y3 (Q7L0Y3 whole entry, looked up): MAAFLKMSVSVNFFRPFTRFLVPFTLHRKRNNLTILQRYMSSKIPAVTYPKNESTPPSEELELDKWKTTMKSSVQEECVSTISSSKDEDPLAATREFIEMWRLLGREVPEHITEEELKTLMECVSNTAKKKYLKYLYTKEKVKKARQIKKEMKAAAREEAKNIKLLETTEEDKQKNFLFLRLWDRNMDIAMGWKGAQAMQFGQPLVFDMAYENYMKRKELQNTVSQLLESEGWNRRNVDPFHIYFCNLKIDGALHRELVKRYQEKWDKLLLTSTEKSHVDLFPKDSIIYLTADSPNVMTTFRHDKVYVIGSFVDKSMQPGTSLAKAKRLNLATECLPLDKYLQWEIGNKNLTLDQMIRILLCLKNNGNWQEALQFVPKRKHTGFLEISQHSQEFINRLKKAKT
Chain of UniProt O14773 (O14773 whole entry, looked up): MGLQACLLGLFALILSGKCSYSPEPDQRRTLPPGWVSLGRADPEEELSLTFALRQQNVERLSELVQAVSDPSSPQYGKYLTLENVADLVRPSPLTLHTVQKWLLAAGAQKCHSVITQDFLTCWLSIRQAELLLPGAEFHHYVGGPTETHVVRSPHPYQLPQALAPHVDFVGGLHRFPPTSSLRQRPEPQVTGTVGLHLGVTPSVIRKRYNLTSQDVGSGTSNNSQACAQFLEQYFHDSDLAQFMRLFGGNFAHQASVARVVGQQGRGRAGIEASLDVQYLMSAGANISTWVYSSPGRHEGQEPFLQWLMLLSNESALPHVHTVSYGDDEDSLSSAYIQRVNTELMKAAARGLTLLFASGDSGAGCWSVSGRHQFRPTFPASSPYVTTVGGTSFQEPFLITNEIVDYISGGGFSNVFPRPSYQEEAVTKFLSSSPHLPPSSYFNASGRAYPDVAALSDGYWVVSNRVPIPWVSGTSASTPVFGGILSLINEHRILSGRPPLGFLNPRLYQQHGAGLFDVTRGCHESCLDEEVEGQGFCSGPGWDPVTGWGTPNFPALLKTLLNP
Chain of UniProt Q13263 (Q13263 whole entry, looked up): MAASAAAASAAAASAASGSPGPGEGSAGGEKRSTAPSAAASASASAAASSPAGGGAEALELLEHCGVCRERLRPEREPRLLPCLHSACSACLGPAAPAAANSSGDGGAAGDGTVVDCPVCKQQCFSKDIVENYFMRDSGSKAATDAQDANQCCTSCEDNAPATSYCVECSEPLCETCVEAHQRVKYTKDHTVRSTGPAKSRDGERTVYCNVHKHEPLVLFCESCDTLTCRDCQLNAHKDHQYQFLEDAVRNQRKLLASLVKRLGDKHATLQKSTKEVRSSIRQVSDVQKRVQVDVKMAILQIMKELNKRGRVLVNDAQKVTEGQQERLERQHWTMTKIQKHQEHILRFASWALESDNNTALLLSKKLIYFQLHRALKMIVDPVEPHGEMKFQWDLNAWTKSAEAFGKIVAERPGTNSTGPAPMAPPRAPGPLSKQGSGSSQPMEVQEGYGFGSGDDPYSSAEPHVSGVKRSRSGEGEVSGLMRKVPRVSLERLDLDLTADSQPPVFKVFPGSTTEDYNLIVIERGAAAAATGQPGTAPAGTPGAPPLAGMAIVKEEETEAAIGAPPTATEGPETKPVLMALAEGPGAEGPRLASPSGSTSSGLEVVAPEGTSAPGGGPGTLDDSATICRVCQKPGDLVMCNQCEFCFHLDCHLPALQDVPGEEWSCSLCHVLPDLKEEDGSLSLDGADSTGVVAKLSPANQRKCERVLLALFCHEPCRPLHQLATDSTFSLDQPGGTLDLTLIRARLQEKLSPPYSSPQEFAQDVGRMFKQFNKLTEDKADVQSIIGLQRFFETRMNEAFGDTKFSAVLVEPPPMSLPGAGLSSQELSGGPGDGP
Chain of UniProt Q8IZ69 (Q8IZ69 whole entry, looked up): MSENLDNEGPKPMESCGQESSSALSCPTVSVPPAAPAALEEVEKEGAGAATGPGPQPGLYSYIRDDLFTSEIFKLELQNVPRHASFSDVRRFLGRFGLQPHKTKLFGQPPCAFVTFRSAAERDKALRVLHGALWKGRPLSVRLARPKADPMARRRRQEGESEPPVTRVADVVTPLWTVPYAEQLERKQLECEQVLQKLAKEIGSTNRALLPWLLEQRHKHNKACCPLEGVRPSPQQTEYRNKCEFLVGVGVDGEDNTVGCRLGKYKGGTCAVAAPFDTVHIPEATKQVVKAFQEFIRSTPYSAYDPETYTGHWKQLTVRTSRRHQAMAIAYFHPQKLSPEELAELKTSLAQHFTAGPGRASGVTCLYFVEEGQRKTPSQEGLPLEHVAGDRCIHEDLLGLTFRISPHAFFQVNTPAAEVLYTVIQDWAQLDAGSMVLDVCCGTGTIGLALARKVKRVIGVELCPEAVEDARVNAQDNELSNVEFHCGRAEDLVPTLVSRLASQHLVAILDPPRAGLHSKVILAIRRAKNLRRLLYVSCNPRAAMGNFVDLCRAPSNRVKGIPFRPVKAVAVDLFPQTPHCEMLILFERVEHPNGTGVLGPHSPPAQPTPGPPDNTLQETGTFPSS
Chain of UniProt Q96AX1 (Q96AX1 whole entry, looked up): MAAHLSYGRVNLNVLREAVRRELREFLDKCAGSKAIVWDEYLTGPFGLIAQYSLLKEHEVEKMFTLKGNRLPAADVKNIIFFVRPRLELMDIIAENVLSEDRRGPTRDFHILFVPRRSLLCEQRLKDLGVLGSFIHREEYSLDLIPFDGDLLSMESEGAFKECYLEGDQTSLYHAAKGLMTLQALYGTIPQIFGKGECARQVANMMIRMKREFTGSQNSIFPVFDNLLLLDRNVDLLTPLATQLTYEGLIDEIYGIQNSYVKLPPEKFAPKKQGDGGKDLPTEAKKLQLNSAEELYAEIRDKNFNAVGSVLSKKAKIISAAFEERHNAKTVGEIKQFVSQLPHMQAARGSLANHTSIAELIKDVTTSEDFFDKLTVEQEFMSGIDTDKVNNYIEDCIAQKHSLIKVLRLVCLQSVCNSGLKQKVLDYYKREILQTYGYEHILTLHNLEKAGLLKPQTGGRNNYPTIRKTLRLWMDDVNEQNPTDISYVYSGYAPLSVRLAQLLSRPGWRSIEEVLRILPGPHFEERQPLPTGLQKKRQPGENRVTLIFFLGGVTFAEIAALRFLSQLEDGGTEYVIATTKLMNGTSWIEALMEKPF
Chain of UniProt Q9NQW7 (Q9NQW7 whole entry, looked up): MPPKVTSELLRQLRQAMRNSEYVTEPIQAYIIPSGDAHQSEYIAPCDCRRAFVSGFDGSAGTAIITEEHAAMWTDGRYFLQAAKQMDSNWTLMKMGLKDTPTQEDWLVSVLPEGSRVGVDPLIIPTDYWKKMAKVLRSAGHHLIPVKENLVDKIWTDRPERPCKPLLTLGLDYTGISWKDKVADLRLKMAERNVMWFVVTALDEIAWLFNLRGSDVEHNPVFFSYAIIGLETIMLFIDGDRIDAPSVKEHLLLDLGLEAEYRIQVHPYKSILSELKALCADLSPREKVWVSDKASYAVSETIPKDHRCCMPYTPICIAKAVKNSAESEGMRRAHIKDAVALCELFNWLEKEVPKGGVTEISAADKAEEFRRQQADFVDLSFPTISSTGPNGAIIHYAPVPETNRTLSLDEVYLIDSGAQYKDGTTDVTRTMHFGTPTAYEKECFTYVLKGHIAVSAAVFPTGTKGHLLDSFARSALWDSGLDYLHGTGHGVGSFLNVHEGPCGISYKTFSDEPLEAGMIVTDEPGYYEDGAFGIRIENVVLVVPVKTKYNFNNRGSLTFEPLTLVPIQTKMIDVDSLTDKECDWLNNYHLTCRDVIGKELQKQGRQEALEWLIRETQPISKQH
Chain of UniProt A0PJW6 (A0PJW6 whole entry, looked up): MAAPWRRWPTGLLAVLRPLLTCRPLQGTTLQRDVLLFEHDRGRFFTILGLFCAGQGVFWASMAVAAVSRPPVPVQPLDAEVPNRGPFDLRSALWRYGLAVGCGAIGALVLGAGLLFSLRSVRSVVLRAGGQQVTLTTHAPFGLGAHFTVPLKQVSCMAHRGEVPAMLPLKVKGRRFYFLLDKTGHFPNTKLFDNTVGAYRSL
Chain of UniProt Q969T4 (Q969T4 whole entry, looked up): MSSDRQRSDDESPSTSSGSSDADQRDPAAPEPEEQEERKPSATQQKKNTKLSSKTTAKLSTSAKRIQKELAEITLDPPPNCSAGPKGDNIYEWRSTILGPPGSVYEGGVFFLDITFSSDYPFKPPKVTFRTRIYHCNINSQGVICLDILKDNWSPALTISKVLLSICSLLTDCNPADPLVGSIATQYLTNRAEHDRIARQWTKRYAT

Row | Target | log2 fold change [1] | log2 fold change (volasertib) | log2 fold change [2] | log2 fold change (epoxomicin) | log2 fold change [3] | log2 fold change [4] | log2 fold change [5] | log2 fold change (rosiglitazone) | log2 fold change [6] | log2 fold change [7] | log2 fold change (saracatinib) | log2 fold change (sotrastaurin) | log2 fold change (alvocidib) | log2 fold change (Tubastatin A) | log2 fold change [8] | log2 fold change (defactinib) | log2 fold change (rucaparib) | log2 fold change [9] | log2 fold change (encorafenib) | log2 fold change [10]
1 | VAMP7 (UniProt P51809) | -0.057 | -0.019 | 0.009 | 0.045 | 0.012 | -0.026 | 0.014 | -0.022 | -0.07 | -0.181 | 0.029 | 0.012 | -0.019 | -0.001 | 0.03 | -0.028 | -0.027 | -0.022 | 0.029 | -0.011
2 | UXT isoform 2 (UniProt Q9UBK9) | 0.082 | 0.128 | 0.05 | -0.038 | -0.294 | -0.248 | 0.015 | 0.022 | -0.052 | -0.126 | 0.031 | -0.056 | -0.01 | 0.077 | -0.191 | 0 | 0.049 | -0.027 | -0.018 | -0.078
3 | XPNPEP1 isoform 3 (UniProt Q9NQW7) | 0.027 | 0.049 | 0.018 | -0.024 | 0 | -0.043 | 0.051 | 0.028 | -0.064 | -0.076 | 0.002 | -0.005 | -0.076 | -0.125 | -0.027 | -0.07 | -0.033 | -0.012 | -0.008 | 0.352 (active)
4 | TRMT2A (UniProt Q8IZ69) | 0.01 | 0.016 | 0.044 | -0.083 | 0.086 | -0.003 | 0.034 | -0.001 | 0.1 | -0.198 | -0.011 | -0.076 | -0.045 | -0.005 | -0.049 | -0.031 | 0.084 | 0.094 | 0.056 | -0.094
5 | TP53BP1 isoform 2 (UniProt Q12888) | -0.024 | -0.072 | 0.021 | 0 | -0.01 | 0 | 0.008 | -0.018 | 0.052 | 0.025 | 0.01 | -0.112 | -0.081 | 0.116 | 0.061 | -0.073 | 0.025 | -0.022 | 0.059 | 0.036
6 | UBAP2L isoform 1 (UniProt Q14157) | -0.026 | -0.417 | 0.046 | -0.005 | 0.059 | 0.026 | -0.004 | 0.001 | 0 | -0.023 | -0.001 | 0.063 | -0.092 | -0.016 | 0.038 | -0.02 | -0.017 | -0.073 | -0.014 | -0.015
7 | TPP1 (UniProt O14773) | -0.647 (active) | -1.09 (active) | -0.002 | 0.019 | 0.033 | -0.117 | 0.007 | 0.007 | -0.001 | -0.569 (active) | -0.008 | -0.005 | -0.005 | 0.005 | 0.007 | 0.049 | -0.013 | -0.013 | 0.018 | 0.011
8 | TTC38 (UniProt Q5R3I4) | 0.076 | 0.253 | 0.041 | 0.012 | -0.017 | -0.05 | 0.136 | -0.015 | -0.049 | -0.039 | -0.045 | 0.086 | -0.132 | 0.578 (active) | -0.062 | -0.262 | 0.435 | 0.293 | -0.02 | -0.011
9 | TRMT10C (UniProt Q7L0Y3) | -0.161 | -0.416 (active) | 0.07 | 0.046 | -0.064 | -0.057 | 0.018 | 0.021 | 0.008 | 0.003 | -0.129 | -0.013 | -0.126 | -0.064 | -0.024 | -0.055 | -0.011 | 0.042 | 0.041 | -0.056
10 | WASHC2C, A0A096LPC5 | 0.034 | -0.111 | -0.03 | -0.016 | 0.063 | -0.132 | 0.012 | 0.067 | 0.142 | -0.507 (active) | -0.116 | -0.09 | 0.071 | -0.02 | -0.019 | -0.121 | 0.114 | -0.02 | 0.035 | 0.052
11 | VPS33A (UniProt Q96AX1) | -0.224 | -0.359 (active) | 0.043 | 0.039 | -0.031 | -0.004 | 0.059 | 0.062 | 0.035 | -0.208 | -0.036 | -0.174 | -0.071 | 0.033 | -0.043 | -0.06 | 0.045 | -0.013 | -0.003 | -0.025
12 | TRAM1 (UniProt Q15629) | -0.216 | -0.161 | 0.031 | 0.008 | -0.004 | 0.066 | 0.062 | 0.095 | -0.001 | -0.759 (active) | -0.007 | -0.025 | -0.02 | -0.052 | -0.208 | -0.029 | -0.132 | 0 | 0.179 | -0.052
13 | TRIM28 (UniProt Q13263) | -0.097 | -0.222 (active) | 0.052 | 0.077 | -0.004 | 0 | 0.047 | 0.029 | -0.033 | -0.033 | 0.008 | -0.064 | -0.128 | 0.048 | 0.054 | -0.121 | -0.075 | -0.019 | 0.047 | -0.032
14 | UBE2E3 (UniProt Q969T4) | -0.124 | -0.377 (active) | -0.008 | -0.052 | 0.051 | -0.11 | 0.022 | 0.059 | -0.005 | -0.24 | -0.03 | -0.044 | -0.085 | -0.074 | 0.067 | -0.162 | -0.014 | -0.022 | 0.017 | -0.067
15 | TMEM223 (UniProt A0PJW6) | -0.004 | 0.043 | 0.035 | -0.01 | -0.009 | 0.022 | -0.015 | 0.032 | -0.022 | -0.271 (active) | 0.114 | 0.048 | -0.025 | -0.059 | 0.045 | 0.015 | -0.03 | -0.02 | -0.047 | 0.022
16 | XPOT (UniProt O43592) | -0.363 (active) | -0.855 (active) | 0.04 | -0.033 | 0 | 0.021 | 0.058 | 0.059 | -0.028 | -0.16 | 0.017 | -0.102 | -0.023 | 0.026 | 0.076 | -0.022 | 0.005 | -0.116 | 0.076 | -0.044
